Screens deposited in PubChem by National Center for Advancing Translational Sciences (NCATS).
Shown are actives, neighbours in structure and some others; about 21% of the full set was active somewhere.
Shiga toxin inh: inhibitors of Shiga toxin in Vero cells | Vero cells, Shiga toxin protein synthesis inhibition reporter | inhibition, % at 38.7 µM | hit rate 9.2% among 290,000 | AID 2315; in the data active means inhibition mostly above about 28%, no sharp cut-off; inactive means mostly below about 43%
CHX counter-1: counter-screen hit for Shiga toxin inhibitors, cycloheximide. cell reporter, cycloheximide protein synthesis inhibition counterscreen. max response, %. hit rate 12% among 300,000. AID 2314; in the data active means max response mostly above about 13%, no sharp cut-off; inactive means mostly below about 14%; further: read at 38.3 µM for the half of the compounds with a filed dose
Pf growth 48h: P. falciparum growth inhibition at 48 hours (one generation). Potency, µM (titrated, usually from 28.7 µM), actives largely listed as inhibitors. AID 504832. hit rate 5.9% among 310,000. P. falciparum luciferase growth in erythrocytes, 48 h
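Read-out is firefly luciferase luminescence from an integrated reporter in P. falciparum, so falling signal marks reduced parasite growth. Infected erythrocytes were at 2% hematocrit and 0.1% parasitemia (final) in Albumax-supplemented RPMI 1640.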
Pf growth 96h: P. falciparum growth inhibition at 96 hour, primary screen for plastid delayed-death inhibitors; P. falciparum luciferase reporter growth, 96 h; hit rate 6.9% among 320,000; Potency, µM (top dose mostly 28.7 µM), actives largely listed as inhibitors
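96 h incubation, 37 C, 5% CO2, of luciferase-reporter P. falciparum-infected RBCs (2% hematocrit, 0.05% parasitemia final) with test compounds; endpoint luminescence.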
CHX counter-2: counter-screen for Shiga toxin inhibitors: cycloheximide protein synthesis block; shares compounds with Shiga toxin inh; Cycloheximide counterscreen, protein synthesis reporter, Shiga toxin assay; AID 2318; Potency, µM (highest dose often 38.3 µM), actives largely listed as activators; hit rate 3% among 510; calls by dose curve
A number is an active result; n = inactive; u = inconclusive; x = not tested or not shown; + = active, no number; [ ] = another dose, or the depositor's remark. Unless noted, the call rests on the fitted dose curve; in most records, active means well fitted inhibition curve with a large enough effect; inconclusive means small, poorly fitted or top-dose-only effect, or another doubt; inactive means no such curve, though single readings can be large or run the other way.

SMILES	Shiga toxin inh	CHX counter-1	Pf growth 48h	Pf growth 96h	CHX counter-2
CCc1ccccc1NC(=O)Cn1nnc(-c2cccs2)n1	49	n	u	u	n
CCC(=O)N1CCN(c2ccc(NC(=O)c3ccc(Br)o3)cc2)CC1	22	n	n	n	n
O=C(Cc1ccc(Cl)cc1)c1c[nH]c(C(=O)NCCCn2ccnc2)c1	n	n	u	u	x
COC(=O)[C@H](Cc1ccccc1)NC(=O)N1CCCCC1C (stereo partly specified)	117	n	n	n	n
COC(=O)c1ccccc1NC(=O)CSc1n[nH]c(-c2ccco2)n1	n	n	n	n	x
Cc1nc(-c2ccccc2)sc1C1(C)CC(c2cccc([N+](=O)[O-])c2)=NO1 (stereo unspecified)	30	n	n	n	n
COC(=O)C1=C(c2ccc(OC)c(OC)c2)C[C@@H]2CC[C@H]1N2C(=O)NCCOc1ccc(OC)cc1	x	x	u	n	x
CCN(CC)CC(=O)Nc1ccc(-c2nc3cc(NC(=O)CN(CC)CC)ccc3o2)cc1	81	n	2.6µM	n	n
CC(NC(=O)COC(=O)c1cc2ccccc2cc1O)c1ccccc1 (stereo unspecified)	x	x	n	n	x
CC(Oc1ccc(F)cc1Br)c1nc2ccccc2c(=O)[nH]1 (stereo unspecified)	71	n	9.3µM	u	u
COc1cccc(OC)c1OCCCOc1ccc(C)cc1Br	22	n	u	n	n
C=CCc1ccccc1Oc1cc(F)nc(N)n1	n	n	n	n	x
CC(C)CCN(CC(=O)NCc1ccc(F)cc1)S(=O)(=O)c1ccccc1F	n	n	n	n	x
CCCCn1c(N)c(N(CCOC)C(=O)c2sc3cc(F)ccc3c2Cl)c(=O)[nH]c1=O	x	x	u	n	x
O=C(c1ccco1)N1CCN(Cc2cccc(F)c2)CC1	n	n	n	x	x
Cc1nonc1NC(=O)CSc1ccccn1	n	n	n	n	x
c1ccc(Cn2nnc3c(N4CCCCCC4)ncnc32)cc1	n	n	u	u	x
O=C(Cc1ccccn1)Nc1ccccc1	n	n	n	n	x
CCOc1ccc(CN2CCN(Cc3cc4ccccc4o3)CC2CCO)cc1 (stereo unspecified)	x	n	n	u	n
CC(=O)Nc1ccc(C2(O)COc3ccccc3O2)cc1 (stereo unspecified)	132	n	n	u	n
CCc1noc(C)c1C(=O)NCCc1ccc(Cl)cc1	x	x	n	n	x
c1ccc(-c2cc(-c3nc4ccccc4[nH]3)c3ccccc3n2)cc1	n	n	u	u	x
CCOc1ccc(/C=C/C(=O)N2CCOCC2)cc1OC	n	n	n	u	x
O=C(CCc1ccccc1)Nc1cc2c3c(c1)CC(=O)N3CCC2	x	x	u	n	x
Cc1ccc2c(c1)N(CC(=O)N1CCCC1)C(=O)CO2	35	n	n	n	n
SMILES	Shiga toxin inh	CHX counter-1	Pf growth 48h	Pf growth 96h	CHX counter-2
CC(=O)Nc1ccc(Oc2ccc(-c3noc(C)n3)cc2)cc1	82	n	u	n	n
CCCn1nnc(NC(=O)COc2ccc(C3CCCCC3)cc2)n1	75	n	u	u	n
CCN(CC)c1nc(Nc2ccc([N+](=O)[O-])cc2)nc(N(CC)CC)n1	n	n	u	n	x
O=C(CSCc1ccco1)NC1CCCC1	29	n	n	n	n
N#CCCN(C(=O)COc1ccc(C#N)cc1)c1ccc(F)cc1	n	n	u	n	x
O=c1n(Cc2ccc(F)cc2)nc2n1-c1ccccc1SC2	31	n	n	n	n
CN(CC(=O)Nc1ccccc1Cl)C(=O)COC(=O)C1=COCCO1	x	x	n	n	x
Cc1nonc1OCCCNc1ccc([N+](=O)[O-])cc1Cl	116	n	n	n	u
O=C1ON=C(c2ccccc2)/C1=C/c1ccc(OS(=O)(=O)c2ccccc2)cc1	29	n	n	n	n
Cc1ccc(NC(=O)CN(C)C(=O)c2ccc(Cl)nc2)cc1	n	n	n	n	x
COc1ccc(-c2csc(/C(C#N)=C/Nc3ccc4c(c3)OCCO4)n2)cc1	n	n	n	n	x
Cc1ccccc1C(=O)Oc1ccc(Sc2ccc(O)cc2)cc1	n	n	n	x	x
CCc1nc2ccccc2c(=O)n1NCCc1ccccc1	49	n	n	n	n
O=C(Cc1c(F)cccc1Cl)c1ccc(O)cc1O	101	n	n	n	n
CCOC(=O)c1c(C2COc3ccccc3O2)csc1NC(=O)c1ccco1 (stereo unspecified)	26	n	u	x	n
CC(=O)c1c(C)[nH]c(C(=O)Nc2cccnc2)c1C	n	n	n	x	x
CC(=O)c1ccc(S(=O)(=O)NCCC(=O)OCC(=O)N(Cc2ccccc2)C(C)(C)C)cc1	x	x	u	n	x
CC(=O)N[C@@H](Cc1c[nH]c2ccccc12)C(=O)OCC(=O)Nc1ccc(Cl)c(S(=O)(=O)N(C)C)c1	43	n	n	u	n
O=C(CN1C(=O)c2ccccc2C1=O)Nc1ccc(-c2nc3ccccc3o2)cc1	n	n	n	n	x
CCCN(CCC)S(=O)(=O)c1ccc(C(=O)N2CCOCC2)cc1	n	n	x	n	x
COc1cc2c(c(OC)c1OC)-c1c(cc(OC)c(OC)c1OC)C[C@](C)(O)[C@@H](C)C2	49	n	n	u	n
CCOC(=O)N1CCN(C(=O)CSc2nc(=O)n3ccccc3n2)CC1	x	x	n	n	x
Cc1cccc(C(=O)Nc2nnc(SCC(=O)NC3CC3)s2)c1	53	n	n	u	u
Cn1cc(Br)c(C(=O)N2CCc3ccccc32)n1	+	n	n	n	n
CC(C)C(=O)SCCCCCCC(=O)Nc1nc(-c2ccccc2)cs1	16	n	x	x	n
SMILES	Shiga toxin inh	CHX counter-1	Pf growth 48h	Pf growth 96h	CHX counter-2
O=C(NCc1ccco1)c1noc2c1CCCC2	42	n	n	x	u
Cc1ccc(C(=O)CSc2nnnn2C(C)C)c(C)c1	33	n	n	n	0.32µM
CN(C)S(=O)(=O)Oc1ccsc1C(=O)Nc1ccc(Cl)c(Cl)c1	66	n	u	u	n
Cc1cccc(OCCCC(=O)Nc2nccs2)c1C	29	n	n	u	n
O=C(Nc1ncc2c(n1)-c1ccccc1CC2)c1cccc(Cl)c1	33	n	n	n	u
Cc1ccc(NC(=O)CN2C(=O)NC(Cc3ccccc3)C2=O)cc1 (stereo unspecified)	n	n	n	n	x
S=C1NCCOCCOCCNC(=S)N2CCOCCOCCN1CCOCCOCC2	n	n	n	n	x
COC(=O)C1=C(c2cccc(C#N)c2)C[C@@H]2CC[C@H]1N2C(=O)NCC1CC1	x	x	n	n	x
Cc1cnc(NC(=O)c2c(Cl)cnn2C)s1	40	n	n	n	n
COc1ccc(Cl)cc1NC(=O)C1Cc2ccccc2CN1S(C)(=O)=O (stereo unspecified)	n	n	n	n	x
COc1ccccc1CN(C)S(=O)(=O)c1cccs1	69	n	n	n	n
CCCC(C)NC(=O)Cc1ccccc1 (stereo unspecified)	n	n	u	u	x
CCCN(CC(=O)Nc1ccccc1C)C(=O)c1ccc(-c2ccccc2)cc1	n	n	n	u	x
O=C(NCCc1ccccc1)C1CCCN1S(=O)(=O)c1ccccc1 (stereo unspecified)	22	n	n	n	n
